# Laboratory results reported in PubChem BioAssay (NCATS).
# A number with no mark means an inactive call. Inconclusive results are not listed. Entries that show only a call come without a potency. Active and inactive are the calls of the source. Unless noted, calls follow the shape of the dose curve; as a rule, active = well fitted curve in the direction sought with a large enough effect; inconclusive = small, poorly fitted or top-dose-only effect, or another doubt; inactive = no such curve, though single readings can be large; an effect the other way counts as inactive or inconclusive.
# Assays:
# [1] = biological target: Cytochrome P450 2C9 (Homo sapiens) (UniProt P11712); assay: qHTS Assay for Inhibitors and Substrates of Cytochrome P450 2C9 (AID 883); also: nearly all actives have a fitted effect of over 60% in size; also: potency is read from the fitted curve at half-maximal effect
# Outline: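 10nM CYP2C9 + 100uM Luciferin-H (=KM), 25mM KPO4; cpd 10 min 37C; NADPH regen, 60 min 37C; stop/detect with P450 Glo-Buffer 20 min; luminescence. Norm. to 57uM sulphaphenazole as full inhibition.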
# [2] = biological target: Cytochrome P450 2D6 (Homo sapiens) (UniProt P10635); assay: qHTS Assay for Inhibitors and Substrates of Cytochrome P450 2D6 (AID 891); also: nearly all actives have a fitted effect of over 60% in size; also: potency is read from the fitted curve at half-maximal effect
# Outline: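 Luminescent read-out of luciferin formed by 5 nM human CYP2D6 demethylating 30 uM Luciferin-ME EGE (Km level) over 60 min at room temperature after NADPH regeneration addition. Data normalized to full inhibition by 1.43 uM quinidine.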
# [3] = biological target: Cytochrome P450 2C19 (Homo sapiens) (UniProt P33261); assay: qHTS Assay for Inhibitors and Substrates of Cytochrome P450 2C19 (AID 899); also: nearly all actives have a fitted effect of over 60% in size; also: potency is read from the fitted curve at half-maximal effect
# Outline: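 Luminescent read-out of luciferin formed from Luciferin-H EGE (10uM, equal to KM). Enzyme 5nM in 50mM KPO4; compound added, 10 min at 37C, then NADPH regenerating system for 60 min at 37C. Full inhibition defined by 57uM ketoconazole.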
# [4] = biological target: Rap guanine nucleotide exchange factor 3 (Homo sapiens) (UniProt O95398); assay: Confirmatory qHTS for antagonist of cAMP-regulated guanine nucleotide exchange factor 3 (EPAC1) (AID 1645880); also: nearly all actives have a fitted effect of over 55% in size; also: potency is read from the fitted curve at half-maximal effect
# Outline: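 Released BODIPY-GDP fluoresces less than Rap1-bound BODIPY-GDP; the signal is followed at 480/540 nm at 5-min intervals over 30 min, after 5 min at room temperature. Reactions contain 100 nM EPAC1, 250 nM RAP1B-BODIPY-GDP and 50 uM GDP; results are normalized to ATA and DMSO.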
# [5] = biological target: Rap guanine nucleotide exchange factor 4 (Homo sapiens) (UniProt Q8WZA2); assay: Confirmatory qHTS for antagonist of cAMP-regulated guanine nucleotide exchange factor 4 (EPAC2) (AID 1645885); also: nearly all actives have a fitted effect of over 25% in size; also: potency is read from the fitted curve at half-maximal effect
# [6] = biological target: DNA repair nuclease/redox regulator APEX1 (Homo sapiens) (UniProt P27695); assay: qHTS Validation Assay for Inhibitors of the Human Apurinic/apyrimidinic Endonuclease 1 (APE1) (AID 1705;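 also: TAMRA fluorescence gain over two minutes as APE1 cuts a quenched THF abasic duplex; series mostly up to about 57 µM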)
# Outline: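 Substrate: 50 nM final fluorophore/quencher THF-abasic duplex. Enzyme preincubated with compounds 15 min, RT. Progress derived from fluorescence difference, third minus first kinetic read.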
# [7] = Counterscreen for APE1 Inhibitors: Fluorescent Dye Displacement Validation Assay (AID 1707)
# Outline: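 Reaction mixture of 250 nM Thiazole Orange and 50 nM double-stranded abasic-site DNA was dispensed, compounds were pin-transferred, and fluorescence was read at endpoint (480 nm ex, 540 nm em). Reduced fluorescence indicated dye displacement by DNA binding.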
# [8] = biological target: Endonuclease 4 (Escherichia coli (strain K12)) (UniProt P0A6C1); assay: Counterscreen for APE1 Inhibitors: qHTS Validation Assay for Inhibitors of Endonuclease IV (AID 1708)
# Outline: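 Conditions: 2 nM enzyme, 50 nM TAMRA/BHQ-2 substrate, pH 7.5 Tris buffer with 2 mM MgCl2, RT. Compound preincubation 15 min; readout three fluorescence reads 60 s apart, third-minus-first.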
# [9] = qHTS for differential inhibitors of proliferation of Plasmodium falciparum line 3D7 (AID 1876); also: potency is read from the fitted curve at half-maximal effect
# [10] = qHTS for differential inhibitors of proliferation of Plasmodium falciparum line Dd2 (AID 1882); conditions: Potency: Plasmodium falciparum Dd2 proliferation inhibition; also: potency is read from the fitted curve at half-maximal effect; nearly all actives have a fitted effect of over 65% in size
# Outline: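 SYBR Green DNA fluorescence (ex 485, em 535 nm) after overnight lysis quantifies parasite growth; compound exposure lasted 72 h at 37 C on infected red cells at 2.5% hematocrit, 0.3% parasitemia (final). Artemisinin 0.29 uM and vehicle wells define normalization.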
# [11] = qHTS for differential inhibitors of proliferation of Plasmodium falciparum line W2 (AID 1883); conditions: Potency: Plasmodium falciparum W2 proliferation inhibition;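 also: potency is read from the fitted curve at half-maximal effect; parasites grown with compound for 72 h before lysis and staining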
# [12] = qHTS for differential inhibitors of proliferation of Plasmodium falciparum line HB3 (AID 1886); conditions: Potency: Plasmodium falciparum HB3 proliferation inhibition;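 also: potency is read from the fitted curve at half-maximal effect; parasites grown with compound for 72 h before SYBR Green readout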
# [13] = biological target: ATP-dependent DNA helicase Q1 (Homo sapiens) (UniProt P46063); assay: qHTS Validation Assay for Inhibitors of RecQ-Like Dna Helicase 1 (RECQ1) (AID 2353)
# Outline: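 RECQ1T1 50 nM; forked duplex (20 bp + 30-nt ss tails) 200 nM, ATP 2 mM final; pH 8.0, 2 mM MgCl2, 2.5 ug/ml poly(dI-dC); 15 min compound preincubation; discontinuous kinetic read over 2 h at RT.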
# [14] = Validation screen for small molecules that induce DNA re-replication in MCF 10A normal breast cells (AID 463097); also: nearly all actives have a fitted effect of over 60% in size
# Outline: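 Following 48 hr compound incubation (37 C, 5% CO2), MCF 10A cells receive Hoechst for 40 min at 37 C. Nuclei are then scanned (excitation 405 nm, emission 500-530 nm) for total fluorescence intensity.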
# [15] = biological target: M-phase phosphoprotein 8 (Homo sapiens) (UniProt Q99549); assay: qHTS Validation Assay for Inhibitors for MPP8 Chromodomain Interactions with Methylated Histone Tails (AID 488949); also: nearly all actives have a fitted effect of over 55% in size; also: potency is read from the fitted curve at half-maximal effect
# Outline: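 Chemiluminescent proximity assay: histidine-tag capture via nickel acceptor beads, biotin peptide via streptavidin donor beads. Protein and peptide each at 50 nM, pH 7.4, with 30 min incubations at room temperature for complex formation, compound exposure and bead binding.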
# [16] = biological target: Transient receptor potential cation channel subfamily V member 1 (Homo sapiens) (UniProt Q8NER1); assay: HTS Assay for Compounds that Act as Enhancers of the Vanilloid Receptor 1 (AID 488979)
# Outline: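 TRPV1 cells loaded with Fluo-8 calcium dye; compound added and Ca2+ signal (ex 480/em 520 nm) followed 3 min, then capsaicin at EC20 added and read 2 more min to detect enhancement.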
# [17] = biological target: Thyrotropin-releasing hormone receptor (Homo sapiens) (UniProt P34981); assay: qHTS for Small Molecule Agonists and Allosteric Enhancers of Human TRH Receptor: Validation Screen for Agonists (AID 493127;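 active = calcium activation more than 3 SD above the typical response in the agonist read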;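 also: intracellular calcium rise by fluo-8 fluorescence before TRH EC20 addition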); conditions: TRH receptor agonist cell assay; at 2 µM; hits give high values
# Outline: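 Compounds are added by online pintool to dye-loaded TRHR cells while fluorescence is recorded every second. A rise in calcium signal during the agonist read marks activation; a later 10 nM TRH addition (EC20) serves the separate enhancer mode.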
# [18] = biological target: Galactokinase (Homo sapiens) (UniProt P51570); assay: qHTS Validation Assay for Inhibitors of Human Galactokinase (GALK) (AID 493189)
# Outline: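 Enzyme activity is inferred from ATP consumption: human GALK phosphorylates galactose (100 uM) using 35 uM ATP for 1 h at room temperature, and luciferase-based Kinase-Glo Plus reports unconsumed ATP.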
# [19] = biological target: Voltage-gated inwardly rectifying potassium channel KCNH2 (Homo sapiens) (UniProt Q12809); assay: qHTS Assay for Small Molecule Inhibitors of the Human hERG Channel Activity (AID 588834);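 also: lower thallium flux fluorescence means stronger hERG block; nearly all actives have a fitted effect of over 50% in size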; also: potency is read from the fitted curve at half-maximal effect
# Outline: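 Homogeneous FluxOR thallium flux assay using hERG-expressing U2OS cells (BacMam). Compound treatment about 10 minutes preceded stimulation; reduced fluorescence taken as channel block.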
# Chain of Cytochrome P450 2C9 (Homo sapiens) (P11712 whole entry, looked up): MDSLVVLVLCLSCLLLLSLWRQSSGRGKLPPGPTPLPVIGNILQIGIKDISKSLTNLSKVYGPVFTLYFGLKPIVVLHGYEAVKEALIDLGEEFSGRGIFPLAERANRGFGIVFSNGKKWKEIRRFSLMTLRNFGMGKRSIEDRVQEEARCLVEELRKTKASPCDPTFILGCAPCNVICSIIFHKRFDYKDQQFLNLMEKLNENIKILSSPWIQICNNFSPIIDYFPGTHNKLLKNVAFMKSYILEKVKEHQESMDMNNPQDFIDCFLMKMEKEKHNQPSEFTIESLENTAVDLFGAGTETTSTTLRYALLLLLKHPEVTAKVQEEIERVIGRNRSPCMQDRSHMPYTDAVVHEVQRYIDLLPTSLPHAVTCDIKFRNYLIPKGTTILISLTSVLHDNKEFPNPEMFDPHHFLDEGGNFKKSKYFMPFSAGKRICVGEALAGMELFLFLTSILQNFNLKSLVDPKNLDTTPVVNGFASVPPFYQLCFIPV
# Chain of Rap guanine nucleotide exchange factor 4 (Homo sapiens) (Q8WZA2 whole entry, looked up): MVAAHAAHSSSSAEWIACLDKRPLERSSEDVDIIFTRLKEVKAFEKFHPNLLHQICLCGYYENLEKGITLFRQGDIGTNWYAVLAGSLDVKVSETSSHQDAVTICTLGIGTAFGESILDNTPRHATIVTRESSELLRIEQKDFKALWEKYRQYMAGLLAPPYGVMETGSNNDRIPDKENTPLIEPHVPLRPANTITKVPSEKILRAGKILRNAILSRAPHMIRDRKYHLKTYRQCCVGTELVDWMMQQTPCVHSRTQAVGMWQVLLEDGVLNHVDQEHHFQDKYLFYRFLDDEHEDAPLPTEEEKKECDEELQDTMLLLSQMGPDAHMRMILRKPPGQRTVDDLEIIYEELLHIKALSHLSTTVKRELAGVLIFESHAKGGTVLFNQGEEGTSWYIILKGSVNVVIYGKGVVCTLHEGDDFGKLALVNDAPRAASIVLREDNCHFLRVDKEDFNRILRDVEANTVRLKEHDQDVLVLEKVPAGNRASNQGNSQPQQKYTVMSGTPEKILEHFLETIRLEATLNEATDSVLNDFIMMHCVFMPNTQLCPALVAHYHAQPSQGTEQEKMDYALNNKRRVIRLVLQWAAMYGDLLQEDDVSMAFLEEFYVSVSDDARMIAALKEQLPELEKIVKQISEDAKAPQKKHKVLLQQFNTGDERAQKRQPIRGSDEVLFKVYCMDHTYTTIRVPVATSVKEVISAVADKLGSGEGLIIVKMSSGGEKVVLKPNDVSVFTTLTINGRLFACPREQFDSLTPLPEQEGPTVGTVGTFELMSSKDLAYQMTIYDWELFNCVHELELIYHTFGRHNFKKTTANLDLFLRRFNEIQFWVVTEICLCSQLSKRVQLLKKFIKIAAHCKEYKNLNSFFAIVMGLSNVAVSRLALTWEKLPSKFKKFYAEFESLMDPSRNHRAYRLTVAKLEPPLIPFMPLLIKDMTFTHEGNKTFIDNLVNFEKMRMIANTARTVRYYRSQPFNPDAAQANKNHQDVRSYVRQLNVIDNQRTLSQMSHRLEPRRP
# Chain of Cytochrome P450 2D6 (Homo sapiens) (P10635 whole entry, looked up): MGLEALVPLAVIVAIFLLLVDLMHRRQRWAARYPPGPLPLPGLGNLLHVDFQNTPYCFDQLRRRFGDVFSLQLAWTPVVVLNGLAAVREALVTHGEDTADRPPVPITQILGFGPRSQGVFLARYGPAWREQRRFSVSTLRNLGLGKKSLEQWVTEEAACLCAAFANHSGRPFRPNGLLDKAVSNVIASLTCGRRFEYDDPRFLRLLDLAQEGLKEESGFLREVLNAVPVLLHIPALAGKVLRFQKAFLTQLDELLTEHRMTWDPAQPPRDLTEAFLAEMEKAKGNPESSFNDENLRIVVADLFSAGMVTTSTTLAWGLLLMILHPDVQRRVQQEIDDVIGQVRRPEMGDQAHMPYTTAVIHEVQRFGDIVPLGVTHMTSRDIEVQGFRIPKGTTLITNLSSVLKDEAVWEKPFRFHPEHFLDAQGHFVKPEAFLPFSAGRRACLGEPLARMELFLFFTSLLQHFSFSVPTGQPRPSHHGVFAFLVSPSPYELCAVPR
# Chain of Rap guanine nucleotide exchange factor 3 (Homo sapiens) (O95398 whole entry, looked up): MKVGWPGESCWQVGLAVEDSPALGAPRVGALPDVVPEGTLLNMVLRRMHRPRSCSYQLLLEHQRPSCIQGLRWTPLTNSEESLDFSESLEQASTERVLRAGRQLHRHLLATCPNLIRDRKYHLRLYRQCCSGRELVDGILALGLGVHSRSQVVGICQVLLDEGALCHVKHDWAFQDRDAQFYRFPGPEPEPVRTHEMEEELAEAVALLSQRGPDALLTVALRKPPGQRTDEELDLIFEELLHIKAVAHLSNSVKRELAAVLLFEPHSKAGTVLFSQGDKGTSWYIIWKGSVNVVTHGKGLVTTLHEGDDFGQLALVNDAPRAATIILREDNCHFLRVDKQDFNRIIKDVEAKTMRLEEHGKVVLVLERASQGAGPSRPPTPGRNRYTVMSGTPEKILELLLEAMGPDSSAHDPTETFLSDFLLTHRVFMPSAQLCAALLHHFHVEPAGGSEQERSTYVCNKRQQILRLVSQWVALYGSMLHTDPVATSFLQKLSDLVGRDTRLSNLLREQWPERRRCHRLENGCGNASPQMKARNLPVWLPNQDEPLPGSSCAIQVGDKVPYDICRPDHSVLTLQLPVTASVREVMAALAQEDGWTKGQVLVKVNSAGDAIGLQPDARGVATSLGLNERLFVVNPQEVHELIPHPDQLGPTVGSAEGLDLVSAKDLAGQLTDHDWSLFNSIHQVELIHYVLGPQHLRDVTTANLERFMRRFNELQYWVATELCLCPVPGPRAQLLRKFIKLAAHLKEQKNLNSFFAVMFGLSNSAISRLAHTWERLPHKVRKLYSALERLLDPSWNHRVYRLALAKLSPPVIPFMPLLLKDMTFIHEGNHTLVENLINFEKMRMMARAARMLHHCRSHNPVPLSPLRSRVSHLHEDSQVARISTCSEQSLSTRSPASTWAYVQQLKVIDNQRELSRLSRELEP
# Chain of Cytochrome P450 2C19 (Homo sapiens) (P33261 whole entry, looked up): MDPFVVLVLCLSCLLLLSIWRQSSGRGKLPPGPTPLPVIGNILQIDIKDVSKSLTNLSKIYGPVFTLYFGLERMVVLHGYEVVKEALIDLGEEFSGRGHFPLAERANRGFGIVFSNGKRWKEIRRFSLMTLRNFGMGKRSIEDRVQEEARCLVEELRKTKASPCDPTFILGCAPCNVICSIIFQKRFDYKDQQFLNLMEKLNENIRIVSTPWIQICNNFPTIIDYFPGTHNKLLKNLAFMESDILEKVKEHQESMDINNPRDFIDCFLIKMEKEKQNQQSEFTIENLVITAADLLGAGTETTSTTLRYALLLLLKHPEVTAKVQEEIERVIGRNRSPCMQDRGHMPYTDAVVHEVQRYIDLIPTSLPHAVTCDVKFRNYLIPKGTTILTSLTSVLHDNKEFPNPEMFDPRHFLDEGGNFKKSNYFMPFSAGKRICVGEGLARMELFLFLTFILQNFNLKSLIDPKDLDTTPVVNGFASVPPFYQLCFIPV
# Chain of Transient receptor potential cation channel subfamily V member 1 (Homo sapiens) (Q8NER1 whole entry, looked up): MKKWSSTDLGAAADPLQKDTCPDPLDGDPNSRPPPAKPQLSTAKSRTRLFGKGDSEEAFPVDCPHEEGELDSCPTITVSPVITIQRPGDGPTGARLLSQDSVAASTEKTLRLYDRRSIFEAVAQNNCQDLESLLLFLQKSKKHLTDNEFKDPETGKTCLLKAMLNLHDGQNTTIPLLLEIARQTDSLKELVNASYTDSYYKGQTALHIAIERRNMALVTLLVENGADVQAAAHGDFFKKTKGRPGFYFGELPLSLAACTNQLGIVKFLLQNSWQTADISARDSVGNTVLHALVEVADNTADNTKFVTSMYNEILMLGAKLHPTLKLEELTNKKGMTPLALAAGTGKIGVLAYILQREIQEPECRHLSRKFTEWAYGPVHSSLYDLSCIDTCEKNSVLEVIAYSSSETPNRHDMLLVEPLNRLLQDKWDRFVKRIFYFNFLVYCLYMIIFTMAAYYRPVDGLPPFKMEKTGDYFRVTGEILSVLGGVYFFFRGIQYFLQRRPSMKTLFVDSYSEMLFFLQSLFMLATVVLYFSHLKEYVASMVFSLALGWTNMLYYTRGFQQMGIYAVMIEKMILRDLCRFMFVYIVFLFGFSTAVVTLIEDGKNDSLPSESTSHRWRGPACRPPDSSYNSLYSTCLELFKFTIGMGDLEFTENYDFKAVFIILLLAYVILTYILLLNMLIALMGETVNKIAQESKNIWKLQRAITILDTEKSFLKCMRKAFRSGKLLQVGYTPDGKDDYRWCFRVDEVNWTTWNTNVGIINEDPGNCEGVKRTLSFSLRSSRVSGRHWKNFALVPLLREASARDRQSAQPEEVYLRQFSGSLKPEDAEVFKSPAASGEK
# Chain of DNA repair nuclease/redox regulator APEX1 (Homo sapiens) (P27695 whole entry, looked up): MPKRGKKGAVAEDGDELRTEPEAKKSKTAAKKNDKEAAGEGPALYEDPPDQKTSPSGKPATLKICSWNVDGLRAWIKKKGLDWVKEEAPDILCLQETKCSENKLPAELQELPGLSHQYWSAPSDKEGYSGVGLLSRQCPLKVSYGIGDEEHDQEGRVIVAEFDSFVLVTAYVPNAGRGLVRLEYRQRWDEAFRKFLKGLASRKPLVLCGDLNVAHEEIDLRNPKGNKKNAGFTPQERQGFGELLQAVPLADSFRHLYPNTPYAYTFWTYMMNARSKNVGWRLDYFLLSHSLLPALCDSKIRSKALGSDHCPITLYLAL
# Chain of Thyrotropin-releasing hormone receptor (Homo sapiens) (P34981 whole entry, looked up): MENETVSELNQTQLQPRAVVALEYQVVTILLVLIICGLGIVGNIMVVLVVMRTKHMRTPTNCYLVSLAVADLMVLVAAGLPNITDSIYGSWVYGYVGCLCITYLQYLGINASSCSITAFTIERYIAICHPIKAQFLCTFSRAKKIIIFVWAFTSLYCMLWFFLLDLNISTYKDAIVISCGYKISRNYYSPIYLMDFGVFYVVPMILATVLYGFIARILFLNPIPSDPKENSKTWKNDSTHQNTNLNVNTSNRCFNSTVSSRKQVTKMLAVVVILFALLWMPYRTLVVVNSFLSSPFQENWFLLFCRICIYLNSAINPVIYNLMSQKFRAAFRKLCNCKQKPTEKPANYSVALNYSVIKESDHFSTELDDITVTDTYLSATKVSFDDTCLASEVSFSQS
smiles,measurement,setting,value
COc1ccc2[nH]cc(CCNc3ncnc4ccc(-c5ccc6c(c5)OCO6)cc34)c2c1,Potency,[1],0.126 µM (active)
same,Potency,[2],2.51 µM (active)
same,Potency,[3],1.58 µM (active)
same,Potency,[4],inactive
same,Potency,[5],inactive
CC(C)CN1CCCC2(CCN(C(=O)c3ccco3)CC2)C1,Potency,[1],inactive
NC(Cc1ccc(O)c(O)c1)C(=O)O (centres undefined),Potency,[4],1.4 µM (active)
same,Potency,[5],44.1 µM (active)
COc1ccc2c(c1)OC/C(=C/c1ccc(O)c(O)c1)C2=O,Potency,[5],inactive
O=c1c(O)c(-c2ccc(O)c(O)c2)oc2c(OC3OC(CO)C(O)C(O)C3O)c(O)cc(O)c12 (centres undefined),Potency,[4],inactive
same,Potency,[5],inactive
Cc1ccccc1-c1ccc2ncnc(N(C)Cc3ccco3)c2c1,Potency,[5],31.2 µM (active)
COc1c(-c2ccc(O)c(O)c2)oc2cc(O)cc(O)c2c1=O,Potency,[1],inactive
same,Potency,[2],inactive
same,Potency,[3],inactive
same,Potency,[5],inactive
CC(=O)Oc1ccc2c(c1)CCC1C2CC[C@]2(C)C(OC(C)=O)CCC12 (some centres undefined),Potency,[4],inactive
same,Potency,[5],inactive
COc1ccccc1CNc1ncnc2ccc(-c3cccnc3)cc12,Potency,[2],5.01 µM (active)
same,Potency,[4],inactive
N#C/C(=C\c1ccc(O)c(O)c1)C(=O)NCCCCc1ccccc1,Potency,[4],15.7 µM (active)
CC1(C)C=CC(=O)[C@]2(C)C1CC(=O)[C@]1(C)C2CC[C@@]2(C)C(c3ccoc3)OC(=O)C3OC321 (some centres undefined),Potency,[4],inactive
same,Potency,[5],inactive
N[C@H](C(=O)O)C(O)C(O)C(O)CO (some centres undefined),Potency,[4],inactive
same,Potency,[5],inactive
O=C(O)c1cc(O)c2c(c1)C(=O)c1cc(O)cc(O)c1C2=O,Potency,[5],inactive
COc1ccc2c(c1)[C@@]1(C)CCC[C@](C)(CO)C1CC2 (some centres undefined),Potency,[5],39.3 µM (active)
C=CC(C1=CC(=O)C(OC)=CC1=O)c1ccccc1 (centres undefined),Potency,[5],31.2 µM (active)
O=c1c(-c2ccccc2)coc2cc(O)cc(O)c12,Potency,[4],44.4 µM (active)
same,Potency,[5],inactive
COc1cc(C/C=C/c2ccccc2)c(OC)cc1O,Potency,[4],inactive
same,Potency,[5],inactive
CC1(C)C(O)CC[C@]2(C)C1CC[C@@]1(C)C2C(=O)C=C2[C@@H]3C[C@@](C)(C(=O)O)CC[C@@]3(C)CCC21C (some centres undefined),Potency,[4],inactive
same,Potency,[5],4.94 µM (active)
CC1=CC2C(CC1=O)C(C)=CCC2C(C)C (centres undefined),Potency,[4],inactive
same,Potency,[5],39.3 µM (active)
COc1cccc(-c2nc(Nc3ccncc3)c3ccccc3n2)c1,Potency,[3],3.16 µM (active)
same,Potency,[4],inactive
same,Potency,[5],inactive
CN(Cc1ccco1)c1nc(-c2ccccc2Cl)nc2ccccc12,Potency,[4],inactive
CC(=O)OC1CC2C(C)(C)CCC(=O)[C@@]2(C)C2CC[C@@]3(C)C(c4ccoc4)OC(=O)C4OC43[C@]12C (some centres undefined),Potency,[4],inactive
same,Potency,[5],inactive
COc1ccc(-c2nc3cnc(Nc4cccc(OC)c4)nc3n(CCC#N)c2=O)cc1,Potency,[4],inactive
same,Potency,[5],inactive
CC(=O)OC1CCC23CC1(C)CCC2C(C)(C)CC3OC(C)=O (centres undefined),Potency,[4],inactive
same,Potency,[5],39.3 µM (active)
COc1ccc2c(c1)OCc1c-2oc2cc(OC)ccc12,Potency,[4],inactive
same,Potency,[5],inactive
Nc1nc2n[nH]nc2c(=O)[nH]1,Potency,[4],inactive
same,Potency,[5],inactive
COC(=O)CCCOc1ccc(Cl)cc1Cl,Potency,[4],inactive
C#C[C@]1(OC(C)=O)CCC2C3CCC4=CC(=O)CCC4C3CC[C@]21C (some centres undefined),Potency,[4],inactive
COc1ccc(-c2cc(=O)c3c(OC)c(OC)c(OC)c(OC)c3o2)cc1,Potency,[4],inactive
O=c1cc(-c2ccc(O)c(O)c2)oc2cc(OC3OC(CO)C(O)C(O)C3O)cc(O)c12 (centres undefined),Potency,[4],7.03 µM (active)
same,Potency,[5],inactive
CCOC(=O)c1c(C)cc(OC)cc1O,Potency,[4],inactive
O=C1CC[C@@]23/C=C/C(=O)NCCCCNCCCNC(=O)/C=C/c4ccc(c2c4)OC3C1 (some centres undefined),Potency,[4],inactive
same,Potency,[5],inactive
CN(Cc1ccco1)c1nc(-c2cccc(C#N)c2)nc2ccccc12,Potency,[4],inactive
same,Potency,[5],inactive
COC(=O)c1c(OC)cc2c(c1C)Oc1c(Cl)c(O)c(Cl)c(C)c1C(=O)O2,Potency,[5],8.79 µM (active)
COc1ccc(C(=O)O)c(O)c1OC,Potency,[4],inactive
same,Potency,[5],inactive
NCC1OC(n2cnc3c(=O)[nH]c(N)nc32)C(O)C1O (centres undefined),Potency,[4],inactive
same,Potency,[5],inactive
COC(=O)c1c(OC)cc2c(c1C)Oc1c(Cl)c(OC(C)=O)c(Cl)c(C)c1C(=O)O2,Potency,[4],inactive
same,Potency,[5],11.1 µM (active)
CC(=O)OC1c2c(ccc3ccc(=O)oc23)OC(C)(C)C1OC(=O)CC(C)C (centres undefined),Potency,[5],44.1 µM (active)
C=C[C@](C)(O)CCC1C(=C)CC(OC(C)=O)C2C(C)(C)CCCC12C (some centres undefined),Potency,[5],11.1 µM (active)
COc1ccc2c(c1)OCC(Cc1ccc(OC)c(OC(C)=O)c1)C2=O (centres undefined),Potency,[4],inactive
COc1cccc(-c2cncnc2NCc2ccc(OC)cc2OC)c1,Potency,[2],7.94 µM (active)
same,Potency,[5],44.1 µM (active)
CC(=O)Oc1ccc2c(c1C(C)C)CCC1C(C)(C)CCC[C@@]21C (some centres undefined),Potency,[4],inactive
same,Potency,[5],inactive
COc1cc(-c2coc3cc(OCc4ccccc4)c(OC)c(O)c3c2=O)cc(O)c1OC,Potency,[4],inactive
same,Potency,[5],inactive
CCCC1O[C@@H]2C[C@H]3[C@@H]4CCC5=CC(=O)C=C[C@]5(C)C4[C@@H](O)C[C@]3(C)[C@]2(C(=O)CO)O1 (some centres undefined),outcome,[6],inactive
same,outcome,[7],inactive
same,outcome,[8],inactive
same,Potency,[9],2.51 µM (active)
same,Potency,[10],5.01 µM (active)
same,Potency,[11],2.51 µM (active)
same,Potency,[12],5.01 µM (active)
same,outcome,[13],inactive
same,outcome,[14],inactive
same,Potency,[15],inactive
same,outcome,[16],inactive
same,activation,[17],2.06%
same,outcome,[18],inactive
same,Potency,[19],inactive
CN1CCc2c(cc(O)c(O)c2Cl)C(c2cccc(Cl)c2)C1 (centres undefined),outcome,[6],inactive
same,outcome,[7],inactive
same,outcome,[8],inactive
same,Potency,[9],3.55 µM (active)
same,Potency,[10],11.2 µM (active)
same,Potency,[11],5.01 µM (active)
same,Potency,[12],8.91 µM (active)
same,outcome,[13],inactive
same,outcome,[14],inactive
same,Potency,[15],39.8 µM (active)
same,outcome,[16],inactive
same,activation,[17],0.0625%
same,outcome,[18],inactive
same,Potency,[19],12.6 µM (active)
